Laboratory results reported in PubChem BioAssay (NCATS).
Inconclusive results are not listed. The source made the active and inactive calls. The call rests on the fitted dose curve; in most records, active means well fitted inhibition curve with a large enough effect; inconclusive means small, poorly fitted or top-dose-only effect; inactive means flat fitted curve, though single readings scatter.

How the values were obtained:
Test in all cases: qHTS profiling for inhibitors of Plasmodium falciparum proliferation (AID 504749); further: nearly all actives have a fitted effect of over 60% in size
Settings in all cases: P. falciparum in erythrocytes, SYBR Green DNA, 72 h; series mostly up to 28.7 µM
[1] = tested on: CP194
How it was run: (§1)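 SYBR Green fluorescence (ex 485 nm, em 535 nm) reports parasite DNA after 72 h compound exposure of infected red cells at 0.3% parasitemia, 2.5% hematocrit; signal normalized to 0.29 uM artemisinin and vehicle wells.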

[2] = tested on: CP201
How it was run: as §1

[3] = tested on: CP203
How it was run: as §1

[4] = tested on: CP211
How it was run: as §1

[5] = tested on: CP217
How it was run: as §1

[6] = tested on: CP237
How it was run: as §1

[7] = tested on: CP238
How it was run: as §1

[8] = tested on: CP247
How it was run: as §1

[9] = tested on: CP250
How it was run: as §1

[10] = tested on: CP252
How it was run: as §1

[11] = tested on: CP256
How it was run: as §1

[12] = tested on: CP260
How it was run: as §1

[13] = tested on: CP262
How it was run: as §1

[14] = tested on: CP265
How it was run: as §1

[15] = tested on: CP266
How it was run: as §1

[16] = tested on: CP268
How it was run: as §1

[17] = tested on: CP269
How it was run: as §1

[18] = tested on: CP286
How it was run: as §1

[19] = tested on: CP291
How it was run: as §1

[20] = tested on: CP215
How it was run: as §1

Measured: Potency

O=C(O)CCC(=O)c1ccc(-c2ccccc2)cc1
inactive: [1] | [2] | [3] | [4] | [5] | [6] | [7] | [8] | [9] | [10] | [11] | [12] | [13] | [14] | [15] | [16] | [17] | [18] | [19]

COc1cc(C)c(/C=C/C(C)=C/C=C/C(C)=C/C(=O)O)c(C)c1C
inactive: [1] | [2] | [3] | [4] | [5] | [6] | [7] | [8] | [9] | [10] | [11] | [12] | [13] | [14] | [15] | [16] | [17] | [18] | [19]

CCN(CC)CCC(=O)N1c2ccccc2Sc2ccc(C(F)(F)F)cc21
inactive: [1] | [2] | [3] | [4] | [20] | [5] | [6] | [7] | [9] | [10] | [12] | [13] | [14] | [15] | [16] | [17] | [18]

O=P(O)(O)OP(=O)(O)O
inactive: [1] | [2] | [3] | [4] | [20] | [6] | [8] | [9] | [11] | [12] | [13] | [15] | [16] | [17] | [18] | [19]

COc1ccc2c(=O)c(C)c(-c3ccccc3)oc2c1CN(C)C
inactive: [1] | [2] | [3] | [4] | [5] | [7] | [8] | [9] | [10] | [11] | [12] | [13] | [14] | [15] | [17]

CC1CC(O)CC(C)(C)C1 (configuration not stated)
inactive: [1] | [2] | [4] | [20] | [5] | [6] | [7] | [8] | [9] | [10] | [11] | [12] | [13] | [14] | [15] | [16] | [17] | [18] | [19]

Cc1ncc[nH]1
inactive: [1] | [2] | [3] | [4] | [5] | [6] | [7] | [8] | [9] | [10] | [11] | [12] | [13] | [14] | [15] | [16] | [17] | [18] | [19]

C[C@H](N)C(=O)N[C@@H](C)P(=O)(O)O
inactive: [1] | [2] | [3] | [4] | [5] | [6] | [7] | [8] | [9] | [10] | [11] | [13] | [14] | [15] | [16] | [17] | [18] | [19]

C[C@@](Cc1ccc(O)c(O)c1)(NN)C(=O)O
inactive: [1] | [2] | [3] | [4] | [20] | [5] | [7] | [8] | [9] | [10] | [11] | [13] | [14] | [15] | [16] | [17] | [18] | [19]

Cn1c(=O)c2c(ncn2CCOC(=O)C(C)(C)Oc2ccc(Cl)cc2)n(C)c1=O
inactive: [1] | [2] | [3] | [4] | [20] | [6] | [9] | [12] | [13] | [15] | [16] | [17] | [18] | [19]

CCOC(=O)c1cc(-c2ccccc2)nc2ccc(C)cc12
inactive: [1] | [2] | [4] | [20] | [5] | [6] | [7] | [8] | [9] | [10] | [11] | [12] | [13] | [14] | [15] | [16] | [17] | [18] | [19]

C[C@H](CCCC(C)(C)O)[C@H]1CC[C@H]2[C@@H]3CC=C4C[C@@H](O)CC[C@]4(C)[C@H]3CC[C@]12C
inactive: [1] | [2] | [3] | [4] | [20] | [5] | [7] | [8] | [10] | [11] | [12] | [13] | [14] | [15] | [16] | [17] | [18] | [19]

COc1ccc(C(=O)CCC(=O)O)c2ccccc12
inactive: [1] | [2] | [3] | [4] | [20] | [5] | [6] | [7] | [9] | [10] | [11] | [12] | [13] | [14] | [16] | [17] | [18] | [19]

CC(C)NCC(O)COc1ccccc1-n1cccc1 (configuration not stated)
inactive: [1] | [2] | [3] | [4] | [20] | [5] | [7] | [8] | [9] | [10] | [11] | [13] | [14] | [15] | [16] | [17] | [18] | [19]
